From ChEMBL document CHEMBL4513216, “Probing the Open Global Health Chemical Diversity Library for Multistage-Active Starting Points for Next-Generation Antimalarials” (ACS Infect Dis, 2020)
Out of some 68,000 compounds screened, about 2,700 (4%) showed an effect of 50% or more. The sample holds strong results, similar compounds and a random draw of the others, so the mix is not that of the screen.

System: Plasmodium berghei
Assay: Screen against P. berghei liver stage (PbLuc), transformed with Luciferase, at 2uM
Assay type: functional, HepG2
Conditions: tested at 2 uM

Q: How did the INHIBITION turn out when `Cc1noc(C)c1C(=O)N1CCCCC1c1cc(C)n2ccnc2n1` (centres undefined) was run?
A: 36.98%

Q: `Cc1nn(C)c(N(C)C)c1CNCc1cccnc1OC(C)C` was tested. Which INHIBITION did it give?
A: 53.98%

Q: `Cc1ccc(S(=O)(=O)NC[C@H]2OC[C@@H](NCc3ccccc3)[C@@H]2O)cc1` was tested. Which INHIBITION did it give?
A: 75.87%

Q: `COc1cc(F)c(S(=O)(=O)N2CCN(C)Cc3ccccc32)cc1OC` was tested. Which INHIBITION did it give?
A: -50.8%

Q: Which INHIBITION does the source give for `CN(C)Cc1cnc2n1CCN(C(=O)Cc1ccsc1)CC2` here?
A: 37.51%

Q: For `CCc1ccc(C(=O)Nc2cccc(CN3CCCC3C(N)=O)c2)cc1` (centres undefined), which INHIBITION is on record?
A: 10.61%

Q: For `NC(=O)C1CN(C(=O)NCC2(c3ccc(F)cc3)CCC2)CCO1` (centres undefined), which INHIBITION is on record?
A: -14.79%

Q: `OC(CNCCn1cccn1)c1ccc(F)c(F)c1` (centres undefined) was tested. Which INHIBITION did it give?
A: 21.91%

Q: For `CCN(CC)C(=O)c1nc2c(s1)CCN(Cc1cccc(OC)c1)CC2`, which INHIBITION is on record?
A: 1.08%

Q: `Cc1cnc(N2CCC3(CCN(CC4CC4)C3=O)CC2)nc1` was tested. Which INHIBITION did it give?
A: 51.19%

Q: How did the INHIBITION turn out when `COc1ccccc1-c1cc(C(F)(F)F)c2c(C)nn(CC(=O)O)c2n1` was run?
A: 31.51%

Q: For `OCCOc1cc(F)ccc1NCc1cccc(F)c1F`, which INHIBITION is on record?
A: -19.62%

Q: With `CC(C)[C@@H]1CN(C(=O)NCc2ccco2)C[C@H]1N(C)C` as the compound, how does the INHIBITION read?
A: 52.08%

Q: Which INHIBITION does the source give for `O=C(c1ccoc1)N1CCCC2(CCC(=O)N2Cc2ccncc2)C1` (centres undefined) here?
A: 3.56%

Q: For `CCN(Cc1ccncc1)C(=O)c1cn(CCCc2ccccc2)nn1`, which INHIBITION is on record?
A: 30.42%

Q: Which INHIBITION does the source give for `O=C(NC1CCCCNC1=O)c1cc2ccccc2[nH]c1=O` (centres undefined) here?
A: -0.79%

Q: `CN(C)CCOCc1cncc2c1CCN(Cc1ccccn1)C2` was tested. Which INHIBITION did it give?
A: 56.21%

Q: Which INHIBITION does the source give for `N#Cc1ccccc1N1CCCN(C(=O)CCc2nccs2)CC1` here?
A: 63.95%

Q: How did the INHIBITION turn out when `COC(=O)N1CCc2ccc(NC(=O)c3cn(C)nn3)cc2C1` was run?
A: 41.44%

Q: How did the INHIBITION turn out when `CC(C)CC(=O)NCc1cccc(OCCN(C)C2CCOCC2)c1` was run?
A: 74.08%

Q: `CCCc1nnc(NC(=O)N2CCCC2c2ccncc2)s1` (centres undefined) was tested. Which INHIBITION did it give?
A: -24.78%

Q: `Cc1cc(C)nc(C2CCN(C(=O)CCn3nnc4ccccc43)C2)n1` (centres undefined) was tested. Which INHIBITION did it give?
A: 13.22%

Q: `COCCN1C(=O)[C@@H]2CC[C@H]1CN(c1nccc(C)n1)C2` was tested. Which INHIBITION did it give?
A: -1.56%

Q: How did the INHIBITION turn out when `c1ncc(-c2cn(CCSc3cnn[nH]3)nn2)cn1` was run?
A: 70.58%

Q: `Cc1nc(CN2CCC23CCN(C(=O)c2ccco2)CC3)cs1` was tested. Which INHIBITION did it give?
A: 30.15%

Q: For `Cc1cc(-c2cnc(N3CCOCC3)nc2-c2ccc(C)s2)on1`, which INHIBITION is on record?
A: 8.09%

Q: With `Cc1cc2c(N3CCC(N(C)Cc4cnn(C)c4)CC3)ncnc2s1` as the compound, how does the INHIBITION read?
A: 10.13%

Q: For `CC(C)CCOCCNC(=O)Nc1ccc(F)c(C(N)=O)c1`, which INHIBITION is on record?
A: -24.7%

Q: How did the INHIBITION turn out when `Cc1nc(-c2ccoc2)n(CC(=O)NCC(C)C)c1C` was run?
A: 19.53%

Q: `CCc1nc(NC2CCCN(C(=O)c3cccs3)C2)c2cnn(C)c2n1` (centres undefined) was tested. Which INHIBITION did it give?
A: -33.35%

Q: Which INHIBITION does the source give for `COc1ccc(OC2CCN(C(=O)c3ccc(C)[nH]c3=O)CC2)cc1` here?
A: 11.95%

Q: `CCN1CCC12CCN(C(=O)c1ccsc1)C2` (centres undefined) was tested. Which INHIBITION did it give?
A: 13.75%

Q: How did the INHIBITION turn out when `COc1c(CNC(C)c2sc(C)nc2C)c(C(C)C)nn1C` (centres undefined) was run?
A: 59.99%

Q: `CS(=O)(=O)NCc1cc(-c2cc(F)cc(F)c2)nc(N2CC[C@H](O)C2)n1` was tested. Which INHIBITION did it give?
A: 4.66%

Q: Which INHIBITION does the source give for `CC(C1CC1)N(CC(=O)NC(=O)NC1CC1)C1CC1` (centres undefined) here?
A: 31.39%

Q: For `COCC1Cn2nnc(-c3cnn(C)c3)c2CN1Cc1ccoc1` (centres undefined), which INHIBITION is on record?
A: 19.42%

Q: Which INHIBITION does the source give for `CCCNC(=O)c1cc2c(nc1O)CCC(C)C2` (centres undefined) here?
A: 44.39%

Q: For `OCC(CO)Nc1ccc2c(Cl)ccc(Cl)c2n1`, which INHIBITION is on record?
A: 34.55%

Q: Which INHIBITION does the source give for `Cc1cc(C)n(CC2CCCN2C(=O)c2ccc3c(c2)OCCO3)n1` (centres undefined) here?
A: 4.07%

Q: How did the INHIBITION turn out when `COc1ccc(C(C)NCc2c[nH]nc2C)cc1OC` (centres undefined) was run?
A: 66.4%

Q: `CC(C)C(C)(O)CNc1cccc(F)c1C#N` (centres undefined) was tested. Which INHIBITION did it give?
A: 28.1%

Q: With `Cc1ccc(C(=O)NC2CCCCNC2=O)c(=O)[nH]1` (centres undefined) as the compound, how does the INHIBITION read?
A: -4.09%

Q: Which INHIBITION does the source give for `CN(C)C(=O)CN1CCC(c2c(C(N)=O)sc3ncccc23)C1` (centres undefined) here?
A: -21.9%

Q: Which INHIBITION does the source give for `C[C@H]1C[C@H]2CN(Cc3ccccn3)CC[C@@H]2O1` here?
A: 66.23%

Q: For `CCOC(=O)CCNC(=O)N1CCOC(Cc2cccc(OC)c2)C1` (centres undefined), which INHIBITION is on record?
A: 25.37%

Q: `COCCOCCCNC(=O)c1cc(Cl)cc2cccnc12` was tested. Which INHIBITION did it give?
A: -18.52%

Q: How did the INHIBITION turn out when `CC1CN(Cc2cccnc2)CCN1c1ccc2nncn2n1` (centres undefined) was run?
A: -68.26%

Q: For `CN(C)C(=O)COC[C@@H]1CC[C@H]2[C@H](CCN2c2ccccn2)O1`, which INHIBITION is on record?
A: -3.69%

Q: For `Cc1nn(C)c(C)c1C1CCCN1Cc1cccc(C(N)=O)c1` (centres undefined), which INHIBITION is on record?
A: 15.91%

Q: `Clc1ccc(COCC2CCN(Cc3ccccn3)CC2)cc1` was tested. Which INHIBITION did it give?
A: -7.16%

Q: With `Cc1ncsc1C(=O)N(C)Cc1ccc(Br)o1` as the compound, how does the INHIBITION read?
A: -21.99%

Q: With `O=C(O)CC(NC(=O)CCCc1cccs1)c1ccc(F)cc1` (centres undefined) as the compound, how does the INHIBITION read?
A: 57.2%

Q: For `CCCn1nc2c(cc1=O)CN(CCN1CCCC1=O)CC2`, which INHIBITION is on record?
A: -33.39%

Q: For `Cc1cc(Cn2cc(C#N)c(=O)c3ccccc32)no1`, which INHIBITION is on record?
A: -0.45%

Q: With `CCNC(=O)N(C)C(c1cccc(F)c1)c1ccccn1` (centres undefined) as the compound, how does the INHIBITION read?
A: 51.21%

Q: `COc1ccccc1CC(=O)N1CCC(NCc2c[nH]nc2C)CC1` was tested. Which INHIBITION did it give?
A: -14.17%

Q: For `CN1[C@H](CN2CCCC2)C[C@@H]2CN(C(=O)Cc3cccs3)CC[C@@H]21`, which INHIBITION is on record?
A: 10.62%

Q: `COCC1CN(c2ccc3c(Cl)ccnc3c2F)CCO1` (centres undefined) was tested. Which INHIBITION did it give?
A: -90.94%

Q: `CNc1ccccc1C(=O)N(C)CCc1ccccc1` was tested. Which INHIBITION did it give?
A: -88.87%

Q: How did the INHIBITION turn out when `CCN(CC)C1(Cc2cc(CC(C)C)on2)COC1` was run?
A: 32.59%

Q: With `CCCn1nccc1NC(=O)CN1CCCC1Cn1cccn1` (centres undefined) as the compound, how does the INHIBITION read?
A: 33.9%

Q: With `CCOCc1cc(CNC2CCCc3c2cnn3CC)ccc1OC` (centres undefined) as the compound, how does the INHIBITION read?
A: 57.81%

Q: For `COCC1CN(C(=O)Cc2cccc(F)c2)Cc2ccnn2C1` (centres undefined), which INHIBITION is on record?
A: 13.52%

Q: How did the INHIBITION turn out when `Cc1nc(C)n(C2CCCN(C(=O)COc3ccccc3)C2)n1` (centres undefined) was run?
A: -2.9%

Q: With `CC(O)CNC(=O)c1nc(Cc2c(Cl)cccc2Cl)no1` (centres undefined) as the compound, how does the INHIBITION read?
A: 20.71%

Q: For `CN1CCc2ncc(CNc3cc(N(C)C)ncn3)n2CC1`, which INHIBITION is on record?
A: -14.45%

Q: For `NC(=O)NCC1CCCCN1Cc1nc(-c2ccco2)no1` (centres undefined), which INHIBITION is on record?
A: -3.06%

Q: With `Cc1nc(-c2ccncc2)ncc1C(C)NC(=O)Cn1ccccc1=O` (centres undefined) as the compound, how does the INHIBITION read?
A: 10.02%

Q: With `O=C(Nc1ccc2ncccc2c1)C1CC(=O)N(Cc2ccccn2)C1` (centres undefined) as the compound, how does the INHIBITION read?
A: -6.89%

Q: `O=C(C1CCCOC1)N1CCCc2ccccc21` (centres undefined) was tested. Which INHIBITION did it give?
A: 53.29%

Q: With `CCCNc1ncc(CN2CCC3(CC2)CNC(=O)C3)cn1` as the compound, how does the INHIBITION read?
A: 29.94%

Q: With `COCCNc1nc(NCCc2ccccc2)nc2nccnc12` as the compound, how does the INHIBITION read?
A: -20.55%

Q: With `CC(C)(C)c1coc([C@@H]2COCCN2Cc2c[nH]c3ccccc23)n1` as the compound, how does the INHIBITION read?
A: 27.44%

Q: How did the INHIBITION turn out when `Cc1cccc(NC(=O)c2ccc(-n3cncn3)nn2)n1` was run?
A: 55.73%
